“And” between values parts separate entries of the source, which are not always exact repeats. Identical values can stand only once. Results filed as inconclusive are left out. More than one record can exist for a structure, and the calls need not agree. The source made the active and inactive calls. Calls come from the whole dose curve; as a rule, active = well fitted curve in the direction sought with a large enough effect; inconclusive = small, poorly fitted or top-dose-only effect, or another doubt; inactive = no such curve, though single readings can be large; an effect the other way counts as inactive or inconclusive.

A short description of assay [1]: Viability qHTS for spleen associated tyrosine kinase inhibitor (SYKi) naive MV4-11 cells (AID 1963823). Note: nearly all actives have a fitted effect of over 40% in size. The essentials: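 Cells: MV4-11, SYK inhibitor naive, 500 per well. Treatment: library compounds, 72 hr, 37 C, 5% CO2. Read-out: CellTiter-Glo luminescence after 10 min RT.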
For orientation: In qHTS, concentration-response curves come from the screen itself.

Assay [2] in a line: Viability qHTS for spleen associated tyrosine kinase inhibitor (SYKi) drug resistant MV4-11 cells (AID 1963824). Note: nearly all actives have a fitted effect of over 35% in size. The essentials:
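SYK inhibitor-resistant MV4-11 AML cells, 500 per well, added to predispensed compounds and incubated 72 hr at 37 C, 5% CO2. Viability measured by CellTiter-Glo luminescence after 10 min at room temperature.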

The nature of assay [3]: Quantitative highthroughput screen to assess conditional lethalithy of SEM cells grown in RPMI1640 with unreated serum (RPMI+s) (AID 1963883).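 For Viability: 100% = DMSO wells and 0% = empty wells without cells.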 Note: nearly all actives have a fitted effect of over 35% in size. The essentials:
(§1)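 Each medium arm—HPLM with 10% dialyzed FBS, or RPMI1640 with 5 mM glucose and 10% untreated or dialyzed FBS—was screened against an 11-point, 3-fold compound titration for 48 h at 37 °C, with CellTiter-Glo luminescence as endpoint.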

The nature of assay [4]: Quantitative highthroughput screen to assess conditional lethalithy of SEM cells grown in RPMI1640 with dialyzed fetal bovine serum (RPMI+ds) (AID 1963884).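 For Viability: series mostly up to about 46 µM; 100% = DMSO control wells and 0% = empty wells without cells.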 Note: nearly all actives have a fitted effect of over 35% in size. The essentials: as §1
Assay [5] in a line: Cellular viability qHTS for adrenocortical cancer (ACC) cell line NCI-H295R (AID 1963990). Note: nearly all actives have a fitted effect of over 60% in size. The essentials: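 Compound titrations (up to 46 uM final) are applied to NCI-H295R cultures for 48 h at 37C. Viable cell number is estimated by CellTiter-Glo signal, normalised to DMSO and doxorubicin controls.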
Assay [6] can be described thus: Quantitative highthroughput screen to assess conditional lethalithy of SEM cells grown in Human Plasma-Like Medium with dialyzed fetal bovine serum (HPLM+ds) (AID 1963882). For Viability: series mostly up to about 46 µM. Note: nearly all actives have a fitted effect of over 35% in size. The essentials:
as §1

A short description of assay [7]: Cellular viability qHTS for adrenocortical cancer (ACC) cell line SW-13 (AID 1963989).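 For activity (max response): cells grown in serum-free medium with ITS supplement; % is set by controls: 0 for no effect and ±100 for the full control effect.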 Note: nearly all actives have a fitted effect of over 65% in size. The conditions noted are these: SW-13 ACC cells viability, CellTiter-Glo, 48 h; activity (max response): stronger effect = lower value. Summed up: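 48 h treatment, SW-13 in ITS/DMEM serum-free; doses up to 46 uM; readout CellTiter-Glo luminescence; curve fit four-parameter logistic.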

The nature of assay [8]: Quantitative highthroughput screen to assess conditional lethalithy of P12 Ichikawa cells grown in RPMI1640 with dialyzed fetal bovine serum (RPMI+ds) (AID 1963880). Note: nearly all actives have a fitted effect of over 35% in size. The conditions noted are these: Potency: P12-Ichikawa viability. Summed up: as §1
Assay [9] can be described thus: Quantitative highthroughput screen to assess conditional lethalithy of P12 Ichikawa cells grown in RPMI1640 with untreated serum (RPMI+s) (AID 1963881). Note: nearly all actives have a fitted effect of over 35% in size. The settings on record: Potency: viability. Summed up:
as §1

A short description of assay [10]: Quantitative highthroughput screen to assess conditional lethalithy of P12 Ichikawa cells grown in Human Plasma-Like Medium with dialyzed fetal bovine serum (HPLM+ds) (AID 1963879). For Viability: series mostly up to about 46 µM. Note: nearly all actives have a fitted effect of over 35% in size. The conditions noted are these: Potency: viability. Summed up: as §1
Potency is the fitted concentration of half-maximal effect.

With `CN(C)Cc1cccc(N=C(c2ccccc2)c2c(O)[nH]c3cc(C(=O)N(C)C)ccc23)c1`, the Potency is 2.95 µM (active) in assay [1], 7.42 µM (active) in assay [2], 7.43 µM (active) in assay [3] and 10.5 µM (active) in assay [4]. Also, the Potency entry in [5] was “inactive”.

In the case of `CN(C)CCc1c[nH]c2ccc(CS(=O)(=O)N3CCCC3)cc12`, the Potency result in [1], in assay [2], in assay [6] and in assay [5] was “inactive” in each case. The Potency in [3] was 5.9 µM (active). Besides, the activity (max response) in assay [7] was -4.49% (inactive) and 5.74% (inactive).

As to `Nc1ncnc2c1c(-c1cnc3[nH]ccc3c1)nn2C1CCCC1`, the Potency in assay [1] was 920 nM (active) and 590 nM (active); in assay [2], 1.16 µM (active) and 1.18 µM (active); in assay [8], 1.48 µM (active); in assay [6], 5.26 µM (active); in assay [3], 3.72 µM (active); in assay [4], 5.9 µM (active). The Potency in assay [7] was 5.01 µM (active); in assay [5], 2.82 µM (active).

For `C=CC(=O)Nc1cccc(Sc2nc(Nc3ccc(N4CCN(C)CC4)cc3)ncc2Cl)c1`, the Potency is 580 nM (active) and 590 nM (active) in assay [1]; 580 nM (active) and 742 nM (active) in [2]; 23.5 µM (active) in assay [6]; 16.6 µM (active) in assay [4]; 2 µM (active) in assay [7]; 3.16 µM (active) in assay [5].

Turning to `Cn1cnc(-c2cc3nccc(Oc4ccc(NC(=S)NC(=O)Cc5ccccc5)cc4F)c3s2)c1`, the Potency in [1] was 0.0259 µM (active); in assay [2] it was 36.6 nM (active) and 166 nM (active); in assay [8], 18.7 µM (active); in assay [9], 18.7 µM (active); in assay [6], 0.59 µM (active); in [3], 1.18 µM (active). Moreover, the values for the Potency in assay [4], in [7] and in assay [5] were 0.0662 µM (active), 22.4 µM (active) and 14.1 µM (active), respectively.

For the compound `O=C(NOCC1CC1)c1ccc(F)c(F)c1Nc1ccc(I)cc1Cl`, the Potency in [1] was 3.76 µM (active); in assay [2], 3.35 µM (active) and 2.91 µM (active) and 2.35 µM (active); in assay [9], 2.64 µM (active); in assay [6], 7.43 µM (active); in assay [7] it was 10.3 µM (active) and 4.47 µM (active); in assay [5], 3.26 µM (active) and 6.31 µM (active).

`COc1cc(Oc2ccnc3cc(OC)c(OC)cc23)ccc1NC(=O)NC(C)c1nccs1` (stereo unspecified): the Potency entry in assay [1] was “inactive and 7.42 µM (active)”; in assay [2], 14.8 µM (active); in [3], 33.2 µM (active). The activity (max response) in assay [7] was 0.628% (inactive).

`C[C@@H]1CC(=O)NN=C1c1ccc(NN=C(C#N)C#N)cc1`: the Potency in assay [1] was 13.3 µM (active); in assay [2], 15 µM (active); in assay [8], 26.4 µM (active); in assay [6], 18.7 µM (active); in assay [4], 16.6 µM (active). The activity (max response) in assay [7] was -17.4% (inactive) and 2.94% (inactive) and -32.7% (inactive).

For `CN(c1ncccc1CNc1nc(Nc2ccc3c(c2)CC(=O)N3)ncc1C(F)(F)F)S(C)(=O)=O`, the Potency in assay [1] is 0.366 µM (active); in assay [2], 0.731 µM (active); in assay [6] it was 2.96 µM (active); in assay [3] it was 2.64 µM (active); in assay [4], 1.05 µM (active); in assay [7], 31.6 µM (active).

For `CN(C)c1nc(Cc2ccc(NC(=O)c3ccc4ccccc4c3)cc2)nc(Cl)c1CC(=O)O`, the Potency entry in [1], in [2], in assay [6], in assay [3] and in [4] was “inactive” in each case. Also, the Potency in assay [8] is 5.26 µM (active); in assay [9], 2.96 µM (active).

Consider `CC(=O)Nc1nc(C)c(-c2ccc(Cl)c(S(=O)(=O)NCCO)c2)s1`, for which the Potency in assay [1] is 0.82 µM (active); in assay [2], 0.92 µM (active); in [6] it was 4.18 µM (active); in [3] it was 2.64 µM (active); in [4], 1.66 µM (active); in assay [7], 17.8 µM (active). Also, the Potency in assay [5] was 25.1 µM (active).

As to `O=C(Nc1cccc(C(F)(F)F)c1)Nc1cc(S(=O)(=O)NC2CC2)ccc1-c1ccsc1`, the Potency is 14.8 µM (active) in assay [1], 7.42 µM (active) in assay [2] and 31.6 µM (active) in assay [5]. Further, the Potency entry in [10] was “inactive”.

Turning to `Cn1c(=O)c(F)c(Nc2ccc(I)cc2F)c2c(=O)n(C[C@@H](O)CO)cnc21`, the Potency in assay [1] is 0.0332 µM (active); in assay [2], 0.0235 µM (active); in [3] it was 6.62 µM (active); in assay [4], 2.09 µM (active).

With `Oc1cc(-c2nc(-c3ccccc3)[nH]c2-c2ccncc2)ccc1Cl`, the Potency was 6.51 µM (active) in assay [1]; 5.9 µM (active) and 3.66 µM (active) in assay [2]; 16.6 µM (active) in [10]; 17.8 µM (active) in [7]; 28.2 µM (active) in assay [5]. For the same compound, the Potency entry in assay [6] is “inactive”.

Consider `NC(=NCc1ccccc1)NC(=O)c1nc(Cl)c(N)nc1N`, for which the figures for the Potency in [1], in [2] and in [4] were 3.32 µM (active), 5.25 µM (active) and 14.8 µM (active), respectively. Besides, the Potency result in assay [6] is “inactive”.

Consider `Cc1c(NC(=O)OC[C@@H]2COCCN2)cn2ncnc(Nc3ccc4c(cnn4Cc4cccc(F)c4)c3)c12`, for which the Potency in [1] is 10.3 µM (active) and 13.2 µM (active); in [2], 8.2 µM (active) and 11.8 µM (active); in assay [6], 9.35 µM (active); in [3], 9.35 µM (active); in [4], 10.5 µM (active); in [7], 15.8 µM (active). For the same compound, in assay [5], the Potency was 31.6 µM (active).

Consider `CN(C[C@@H]1COCCO1)S(=O)(=O)Nc1ccc2ccc3ncc(-c4cnn(C)c4)cc3c(=O)c2c1`, for which the Potency in assay [1] is 0.296 µM (active); in assay [2], 0.461 µM (active); in [3] it was 0.418 µM (active); in [4] it was 0.662 µM (active).

Regarding `Cc1cc(Nc2cc(CN3CCOCC3)c3nc(C)c(Cc4ccc(Cl)cc4F)n3n2)n[nH]1`, the Potency in assay [1] is 146 nM (active) and 148 nM (active); in assay [2], 259 nM (active) and 235 nM (active); in assay [8], 7.43 µM (active); in assay [3], 2.09 µM (active); in assay [4], 1.48 µM (active); in [7], 2.51 µM (active). Besides, the Potency in assay [5] is 7.94 µM (active).
